Sampled rows, rich in hits. Any-hit rate of the full collection: about 1.3%.
eLon inh: inhibitors of E. coli Lon protease, primary screen, biochemical, fluorescence polarization | purified E. coli Lon protease | inhibition, % at 7.94 µM | 360,000 tested, 0.42% active | AID 602123, 2011; in the data active = inhibition above about 13%, passing the limit was not always enough;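 also: 0% = enzyme with probe and DMSO and 100% = no enzyme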
LANA DNA inh: inhibitors of KSHV C-LANA binding to DNA, primary screen, biochemical, fluorescence polarization, FAM-LBS DNA, MBP-C-LANA, single point. inhibition, % at 9 µM. 340,000 tested, 0.078% active. AID 504423, 2011;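 active = highest replicate inhibition at or above 60% at 9 µM, even if other replicates fall short; inactive = all replicates below 60% inhibition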;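 also: 0% = neutral control wells and 100% = 4 µM acridine orange control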
LANA-H2A inh: blockers of LANA interaction with H2A/H2B – biochemical, FP readout, HTS, primary screen; cell-free LANA-H2A/H2B peptide, fluorescence polarization; inhibition, % (no concentration beside the values); 320,000 tested, 0.6% active; in the data active = inhibition mostly above about 10%, no sharp cut-off; inactive = mostly below about 6.7%
Target sequence (Q9QR71 whole entry, looked up): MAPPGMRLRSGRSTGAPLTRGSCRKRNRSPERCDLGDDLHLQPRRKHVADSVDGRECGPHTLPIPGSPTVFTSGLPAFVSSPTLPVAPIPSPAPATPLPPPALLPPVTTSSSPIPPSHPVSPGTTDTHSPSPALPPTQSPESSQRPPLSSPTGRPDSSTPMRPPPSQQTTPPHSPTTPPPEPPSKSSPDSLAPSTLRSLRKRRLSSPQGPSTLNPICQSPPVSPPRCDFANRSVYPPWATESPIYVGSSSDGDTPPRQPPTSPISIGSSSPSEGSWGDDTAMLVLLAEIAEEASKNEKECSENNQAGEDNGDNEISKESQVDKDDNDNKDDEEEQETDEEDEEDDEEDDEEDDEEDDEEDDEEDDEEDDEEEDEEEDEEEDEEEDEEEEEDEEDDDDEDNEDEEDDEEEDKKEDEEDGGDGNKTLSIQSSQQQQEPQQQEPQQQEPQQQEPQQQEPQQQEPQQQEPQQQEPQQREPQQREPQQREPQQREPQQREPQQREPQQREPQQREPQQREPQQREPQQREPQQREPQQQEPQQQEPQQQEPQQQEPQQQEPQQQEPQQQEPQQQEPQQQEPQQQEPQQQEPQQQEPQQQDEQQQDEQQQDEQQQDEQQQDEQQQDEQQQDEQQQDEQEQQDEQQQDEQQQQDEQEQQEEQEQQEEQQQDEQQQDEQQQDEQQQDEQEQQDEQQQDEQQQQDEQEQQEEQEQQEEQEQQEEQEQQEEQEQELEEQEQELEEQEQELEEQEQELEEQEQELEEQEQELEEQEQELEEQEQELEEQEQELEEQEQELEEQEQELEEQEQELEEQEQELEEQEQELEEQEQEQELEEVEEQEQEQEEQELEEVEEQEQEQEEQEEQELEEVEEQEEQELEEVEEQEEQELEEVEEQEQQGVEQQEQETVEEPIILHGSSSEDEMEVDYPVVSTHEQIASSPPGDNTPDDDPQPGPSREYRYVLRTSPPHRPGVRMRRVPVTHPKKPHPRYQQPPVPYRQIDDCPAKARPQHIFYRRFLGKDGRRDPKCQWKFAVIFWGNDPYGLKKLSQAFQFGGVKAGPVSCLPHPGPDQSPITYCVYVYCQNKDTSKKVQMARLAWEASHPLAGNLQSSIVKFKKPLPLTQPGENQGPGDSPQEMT
Keap1-Nrf2 PPI: Keap1-Nrf2 protein-protein interaction inhibitors, primary screen, biochemical, fluorescence polarization, single point; 340,000 tested, 0.15% active; Kelch-like ECH-associated protein 1 (Homo sapiens), Q14145; inhibition, % at 9.4 µM; Keap1 Kelch-Nrf2 peptide fluorescence polarization, 1536-well; in the data active = inhibition above about 12%;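 also: human Keap1 Kelch domain with fluorescein labeled Nrf2 9mer peptide probe; 0% = neutral control wells and 100% = peptide positive control; higher means more block of Keap1 binding to Nrf2 peptide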
Cardiac RTF inh: cardiac RTF calcium sensitivity inhibitors, primary screen, biochemical, IANBD-TnC fluorescence, EC70 calcium. inhibition, % at 7.15 µM. IANBD-labeled cardiac RTF, Ca2+ fluorescence. 340,000 tested, 0.12% active. AID 493244, 2011;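 active = inhibition above the mean inhibition of all tested compounds plus 3 SD, cut at about 17% in these data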;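 also: assay run at fixed EC70 calcium of 1.6 mM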
RTF Ca sens act: cardiac RTF calcium sensitivity activators, primary screen, biochemical, IANBD-TnC fluorescence, EC20 calcium | Troponin I, cardiac muscle (Homo sapiens) + Troponin T, cardiac muscle (Homo sapiens) + … | IANBD-labeled TnC RTF fluorescence at EC20 calcium; 0% EC20 calcium, 100% full calcium | activation, % at 7.2 µM | 340,000 tested, 0.24% active;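 active = activation above the mean over all tested compounds plus 3 SD, cut at about 30% in these data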;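 also: rise in fluorescence read as greater calcium sensitivity of cardiac thin filaments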
The depositor's hits bear a star; i = inactive; nt = no result shown; + = active, no number.

SMILES	eLon inh	LANA DNA inh	LANA-H2A inh	Keap1-Nrf2 PPI	Cardiac RTF inh	RTF Ca sens act
COc1ccccc1NC(=O)CCC(=O)OCC(=O)c1ccc(C)c([N+](=O)[O-])c1	-5	1	1	2	-7	-3
CC(Sc1nnc(-c2cccnc2)n1-c1ccccc1F)C(=O)N1CCCc2ccccc21 (stereo unspecified)	nt	nt	3	nt	nt	nt
COc1cccc(CN2CCN(Cc3cccc4nonc34)CC2CCO)c1 (stereo unspecified)	-7	-1	-3	1	-7	1
O=C(CC1SC(N2CCCCC2)=NC1=O)Nc1cccc(C(=O)O)c1 (stereo unspecified)	-3	1	14*	-1	-3	-4
O=C(O)c1ccccc1C(=O)NCc1ccccc1	-3	-1	0	-5	-2	4
c1ccc2c3c([nH]c2c1)C1(CCCCC1)NCC3	-5	1	0	1	-5	6
COc1ccc(C(CNC(=O)c2oc3c(Cl)cccc3c2C)N2CCCC2)cc1 (stereo unspecified)	-8	-3	22*	-1	-12	2
CNC(=O)c1ccc(-c2cc(C(F)(F)F)nn2C)s1	8	nt	0	nt	nt	nt
O=C(CCSCc1cccc(F)c1)NCCc1ccccc1	5	1	1	4	-1	-4
Oc1cccc(/C=N/NC(=S)Nc2cccnc2)c1O	0	0	197*	-3	-7	-4
N#CC1(NC(=O)COC(=O)c2ncc(Cl)c(Cl)c2Cl)CCCCC1	-9	1	-8	-4	-10	-1
O=C(Nc1ccc2c(c1)OCCO2)c1cccc(Cl)c1Cl	4	0	0	-2	1	39*
Cc1ccccc1-n1ncc2c1CC(C)(C)CC2NC(=O)C1=CC(=O)CC(C)(C)O1 (stereo unspecified)	0	0	-5	-4	-3	5
C/C=C(\C)C(=O)OC1c2c(ccc3ccc(=O)oc23)OC(C)(C)C1OC(C)=O (stereo unspecified)	-1	2	4	2	-9	-4
COc1ccc2nc(C)cc(Nc3ccc(C)cc3)c2c1	-5	-2	-6	-1	-5	6
O=S(=O)(NC1CCCCC1Sc1ncccn1)c1ccccc1 (stereo unspecified)	-7	0	13*	-1	0	2
Cc1nc2cc(NC(=O)N3c4ccccc4CC3C)ccc2o1 (stereo unspecified)	-10	0	3	-2	-1	-2
CN(C)S(=O)(=O)c1ccc(C(=O)NCc2nc3ccccc3s2)cc1	-6	-2	15*	-4	-26	-2
CCCCC(=O)Nc1ccc(NC(=O)c2ccco2)cn1	-6	-2	11*	-7	0	-3
Cc1cc2n(n1)C(c1ccccc1)CC(c1ccc(Br)cc1)=N2 (stereo unspecified)	60*	4	i	3	-14	0
Cc1ccc(Nc2ncc3c(n2)CC(C)(C)CC3=O)cc1	9	0	1	-2	6	-2
O=C(c1cn(CC(=O)N2CCCC2)c2ccccc12)C1CCCCC1	-4	2	-4	-1	-2	4
COCCn1c(=S)[nH]c2cc(C(=O)N3CCN(C4CCCCC4)CC3)ccc2c1=O	-5	nt	nt	nt	nt	nt
Nc1c(C(=O)N/N=C/c2cccnc2)oc2nc(-c3ccccc3)cc(-c3ccco3)c12	-41	1	2	-6	nt	nt
COc1ccc(N(CC(=O)Nc2cc(Cl)ccc2C)S(=O)(=O)c2c(C)noc2C)cc1	7	-1	51*	-3	-1	-1
SMILES	eLon inh	LANA DNA inh	LANA-H2A inh	Keap1-Nrf2 PPI	Cardiac RTF inh	RTF Ca sens act
CCCCOc1ccc(N(CC(=O)NCc2ccccc2)C(=O)c2csnn2)cc1	-14	-1	1	-7	3	-5
N#Cc1cc(C(=O)c2cc(F)ccc2O)cn(-c2nccs2)c1=O	-261	9	-7	-66	-75	54*
O=S(=O)(/N=C(/Nc1ccc(F)c(F)c1F)c1ccccc1)c1ccccc1	-5	0	2	1	3	-3
CN(C#N)c1nc(N2CCOCC2)nc(N2CCOCC2)n1	0	0	41*	-4	-2	0
COc1ccc(CC(=O)N/N=C/c2ccc(-c3cccc(C(=O)O)c3)o2)cc1OC	-13	4	8.8*	-1	3	1
N#C/C(=C/c1ccc(N2CCCCC2)o1)C(=O)Nc1ccc2ccccc2c1	i	-2	nt	-27	-200	166*
Cc1nc2ccc(Cl)cc2nc(C)/c1=N\O	-6	13	0	-21	3	34*
CC(C)CN(C(=O)c1ccc(N2CCCC2=O)cc1)c1c(N)n(Cc2ccccc2)c(=O)[nH]c1=O	7	-1	26*	-7	-5	-6
CCCCCCCCOc1ccc(C(=O)O)cc1	8	3	112*	-1	5	-8
CCN1CCN(Cc2c(O)ccc3c(=O)c(-c4ccccc4OC)coc23)CC1	0	-1	5	6	-2	3
NC(=O)COc1ccc(Nc2nnc(-c3ccc(O)cc3)c3ccccc23)cc1	-4	-2	19*	-1	3	1
CN(Cc1ncc[nH]1)C(=O)CC1C(=O)NCCN1Cc1c(F)cccc1Cl (stereo unspecified)	-8	-1	4	4	-11	2
CS(=O)(=O)C1=NSC2=NC(=O)/C(=C\c3cccn3-c3ccc(Cl)cc3)C(=N)N21	-16	5	48*	-1	-6	1
CN1CCS/C1=C/C=C1/SC(=S)N(Cc2ccccc2)C1=O	i	-2	-4	-22	-119	96*
Cn1nnnc1Sc1ccc(C(=O)O)cc1[N+](=O)[O-]	7	1	4	-2	5	1
CS(=O)(=O)c1cccc(C(=O)Oc2ccccc2)c1	-6	12	38*	-7	-23	-6
CC(=NNC(=O)c1ccncc1)c1ccccc1O	0	-1	nt	-6	-13	1
CC(O)c1nc2ccccc2n1CCOc1ccccc1 (stereo unspecified)	-5	1	0	2	-6	-2
